An excerpt weighted towards active compounds, which were near 14% of everything screened.
HSD17B inh: blocks hydroxysteroid 17-beta dehydrogenase activity. Q99714. recombinant HSD17B10, NADH fluorescence kinetic. Potency, µM (top dose mostly 57.1 µM), actives largely listed as inhibitors. 7.6% of 75,000 active. AID 893;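 further: the protocol describes HADH2 (HSD17B10) and not the HSD17B4 of the title; nearly all actives have a fitted effect of over 70% in size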
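Enzyme plus compound, 15 min room temperature; substrate mix added (NAD+ 1 mM, beta-hydroxybutyryl-CoA 90 uM final); plates read kinetically for NADH fluorescence. HADH2 was His-tagged, E. coli-derived, 20 nM.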
A350 autofl: compound fluoresces in the Alexa 350 spectral region | Compound autofluorescence, 340/450 nm, Alexa 350 dye-equivalents; hits give high values | max dye-equivalent concentration, M | 11% of 59,000 active; in the data active means max dye-equivalent concentration above about 10 nM; inconclusive means mostly about 1.1 nM to 9.6 nM
4-MU autofl: compound fluoresces in the 4-MU spectral region; max dye-equivalent concentration, M; 11% of 59,000 active; compound autofluorescence, 340/450 nm, 4-MU equivalents; hits give high values; in the data active means max dye-equivalent concentration above about 10 nM; inconclusive means mostly about 1.1 nM to 9.6 nM
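Compounds in 100 mM Tris, pH 8.0, incubated 15 min at room temperature, then fluorescence read at 340 nm excitation/450 nm emission. Signal converted to 4-MU dye-equivalent concentration using an on-plate six-point 4-MU standard curve.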
HADH2 inh: blocks human hydroxyacyl-CoA dehydrogenase type II | 3.4% of 73,000 active | AID 886 | Potency, µM (highest dose often 57.1 µM), most hits filed as inhibitors | Q99714 | recombinant HADH2, NADH fluorescence, beta-hydroxybutyryl-CoA; further: nearly all actives have a fitted effect of over 60% in size
Target sequence (Q99714 whole entry, looked up, one chain of several): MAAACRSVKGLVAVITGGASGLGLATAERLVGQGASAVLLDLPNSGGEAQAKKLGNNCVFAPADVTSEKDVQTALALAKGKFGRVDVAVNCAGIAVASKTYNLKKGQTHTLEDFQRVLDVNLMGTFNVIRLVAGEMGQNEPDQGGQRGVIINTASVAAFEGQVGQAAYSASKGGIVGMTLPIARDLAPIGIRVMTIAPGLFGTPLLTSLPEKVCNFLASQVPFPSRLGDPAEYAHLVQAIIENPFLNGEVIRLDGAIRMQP
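Activity measured as NADH fluorescence gain (360/450 nm), taken as the change between first and last reads of a 4-min kinetic run. Conditions: pH 9.0 Tris buffer, 20 nM E. coli-expressed His-tagged enzyme, 1 mM NAD+, 90 uM beta-hydroxybutyryl-CoA; 15-min compound preincubation.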
CRE Fsk mod: modulators of forskolin-stimulated CRE signaling in CHO cells. CHO CRE-bla reporter (cAMP response element driving beta-lactamase), forskolin EC10, beta-lactamase ratio. Potency, µM (highest dose often 38.2 µM), usual class: activators. 2.5% of 71,000 active. AID 662; active means well fitted activation curve with a large enough effect in the signal ratio, with a control signal flat, not every such curve was filed as active; inconclusive means small, poorly fitted or top-dose-only effect, or effect the other way, or a change in a side signal; the % refers to the signal ratio
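Using CellSensor CRE-bla CHO cells in Opti-MEM with 0.5% dialyzed FBS, compounds were titrated with EC10 NKH 477 for 3 h at 37 °C. CCF4 ratio (460/530 nm) gave %Activity; AC50 derived.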
AID923: qHTS Assay for Allosteric/Competitive Inhibitors of Caspase-1: Spectroscopic Profiling in AFC Spectral Region | compound fluorescence, AFC spectral region (405/520 nm) | Potency, µM (highest dose often 57.5 µM), most hits filed as activators | 1.1% of 75,000 active | AID 923, 2007
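Baseline compound fluorescence (AFC region, 405 nm ex/520 nm em) taken from the intercept of kinetic reads with 50 nM caspase-1 and 5 uM Ac-WEHD-AFC; normalized to an on-plate AFC standard curve; compounds titrated up to 57 uM.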
Of the large screens only hits and unclear results are named; the others gave an inactive call. Unless noted, the call rests on the fitted dose curve; in most records, active means well fitted curve in the direction sought with a large enough effect; inconclusive means small, poorly fitted or top-dose-only effect, or another doubt; inactive means no such curve, though single readings can be large; an effect the other way counts as inactive or inconclusive.

C/C(=C\c1cc(C(=O)O)c(C)o1)CO	A350 autofl 2.5e-08M, 4-MU autofl 2e-08M
COc1ccc(Nc2oc(COc3cccc(C)c3)nc2C#N)cc1	none
COc1ccc(OC)c(NC(=O)CN(c2ccc(OC)c(Cl)c2)S(C)(=O)=O)c1	CRE Fsk mod 5µM
N#Cc1c(C(F)(F)F)cc(-c2ccco2)nc1SCc1ccncc1	HSD17B inh 16µM, A350 autofl 4.6e-07M, 4-MU autofl 6.9e-07M, HADH2 inh 25µM
COC(=O)C/C=C\[C@@H](C)[C@@H](/C=N\O[C@@H](C)c1cn([C@H](CO)Cc2ccccc2)nn1)NS(=O)(=O)c1ccc(C)cc1	none (no result: A350 autofl, 4-MU autofl, CRE Fsk mod)
CCc1ccc(Cn2nnc(C(=O)Nc3ccc(OC)cc3OC)c2N)cc1	HSD17B inh 32µM, HADH2 inh 25µM (no result: A350 autofl, 4-MU autofl)
S=c1nc2ccccc2c2nc(-c3ccccc3)[nH]n12	A350 autofl 1.42e-08M, 4-MU autofl 1.51e-08M, HADH2 inh inconclusive
COc1cc(OC)c(-c2nnc(-c3ccc(OC)c(OC)c3OC)o2)cc1OC	HSD17B inh 32µM, A350 autofl 2.6e-07M, 4-MU autofl 2.7e-07M, HADH2 inh inconclusive, CRE Fsk mod 4µM
O=C(O)c1ccc(OCc2ccccc2)c(Cl)c1	none
CCN1C(=O)[C@H]2[C@H]3[C@H](O)[C@H](O)C/C(=N/O[C@@H]4O[C@@H](COC(C)=O)[C@@H](OC(C)=O)[C@@H](OC(C)=O)[C@H]4OC(C)=O)[C@H]3CC[C@@H]2C1=O	none (no result: A350 autofl, 4-MU autofl, CRE Fsk mod)
COc1ccc(CNc2oc(C)nc2C#N)cc1	none (no result: A350 autofl, 4-MU autofl)
CC1CCC/C(=C\Nc2ccc(O)cc2)C1=O (configuration not stated)	HSD17B inh inconclusive, A350 autofl inconclusive, HADH2 inh 25.1µM, CRE Fsk mod inconclusive
Cc1nc2ccc(C(=O)O)cc2c2c1CC(C)S2 (configuration not stated)	HSD17B inh 25.1µM, A350 autofl 1.73e-07M, 4-MU autofl 1.86e-07M, HADH2 inh 3.16µM, CRE Fsk mod inconclusive
CCOc1ccc(C2c3c(oc4cc(C)c(C)cc4c3=O)C(=O)N2CCCN2CCOCC2)cc1 (configuration not stated)	none (no result: A350 autofl, 4-MU autofl)
COc1ccc(CCNc2oc(-c3ccccc3OC)nc2C#N)cc1OC	HSD17B inh 31.6µM, A350 autofl 4.94e-08M, 4-MU autofl 4.07e-08M, HADH2 inh 31.6µM, CRE Fsk mod inconclusive
CCOCC(=O)Nc1c(C(=O)OCC)oc2ccccc12	A350 autofl inconclusive, 4-MU autofl inconclusive, CRE Fsk mod 10µM
O=C(Nc1cccc(Cl)c1)Nn1cnnc1	none
CCC(C)O (configuration not stated)	none (no result: A350 autofl, 4-MU autofl)
COCC(=O)O	none (no result: A350 autofl, 4-MU autofl)
CCOc1ccc(Cn2nnc(C(=O)NCc3ccc(OC)cc3)c2N)cc1	none (no result: A350 autofl, 4-MU autofl)
CCOc1cc(-c2nnc(-c3ccco3)o2)cc(OCC)c1OCC	HSD17B inh 25.1µM (no result: A350 autofl, 4-MU autofl, CRE Fsk mod)

Compound activity as filed in PubChem BioAssay.
